The source made the active and inactive calls. How the source made its calls: active means hit-call score of the fitted dose curve at least 0.9, where 1 is the maximum; inactive means score below 0.9.
Legend:
[1] = APR_HepG2_CellCycleArrest_24hr: Apredica 24-hour HepG2 Assay for Cell Cycle Arrest (AID 2282905); conditions: imaging, actives raise or lower the signal;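 further: cell cycle arrest scored as ratio of 2N to 4N nuclear DNA content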
Procedure: (§1) APR_HepG2_24hr is a cell-based, multiplexed-readout assay that uses HepG2, a human liver cell line, with measurements taken at 24 hours after chemical dosing in a 384-well plate.APR_HepG2_CellCycleArrest_24hr is one of 10 assay component(s) measured or calculated from the APR_HepG2_24hr assay. It is designed to make measurements of cell phenotype, a form of morphology reporter, as detected with fluorescence intensity signals by HCS Fluorescent Imaging technology.Data from the assay component APR_HepG2_CellCycleArrest_24hr was analyzed into 1 assay endpoint. This assay endpoint, APR_HepG2_CellCycleArrest_24hr, was analyzed with bidirectional fitting relative to DMSO as the negative control and baseline of activity. Using a type of morphology reporter, measures of all nuclear dna for gain or loss-of-signal activity can be used to understand the signaling at the pathway-level as they relate to the gene . Furthermore, this assay endpoint can be referred to as a primary readout, because this assay has produced multiple assay endpoints where this one serves a signaling function. To generalize the intended target to other relatable targets, this assay endpoint is annotated to the cell cycle intended target family, where the subfamily is arrest.
(§2) Cells were treated with dimethyl sulfoxide (DMSO) as a solvent control at a final concentration of 0.5% v/v or with compounds in DMSO with a resulting final DMSO concentration of 0.5% v/v. Compound treatment was done at concentrations of 0.39, 0.78, 1.56, 3.12, 6.24, 12.5, 25, 50, 100, and 200 uM in duplicate on each plate. Cells were treated with compounds for 1, 24, or 72 hr. Carbonyl […] m-chloro-phenylhydrazone (CCCP) and taxol were used as positive controls for mitochondrial function and cytoskeletal stability, respectively; DMSO served as the negative control for this experiment. Cells were fixed by the direct addition of 50 uL formaldehyde in Hank's Balanced Salt Solution (HBSS) to a final concentration of 3.7%. After incubation in the fixation medium for 30 min at room temperature (293-298 K), cells were rinsed twice with HBSS and treated with cell permeabilization buffer (16 uL of 0.5% Triton X-100) for 10 min at room temperature (293-298 K) before labeling. For mitochondrial membrane potential and mitochondrial measurements, pre-fixed cells were incubated with 50 uL of MitoTracker Red CMXRos (Invitrogen) at a concentration of 250 nM for 30 min before fixation. In the remaining cases, post-fixed cells were labeled by incubation with a multiplexed mixture of primary antibodies in HBSS for 60 min at room temperature (293-298 K) to detect immunoreactivity of c-Jun (1:500), phospho-histone H3 (1:100), phospho-histone H2A.x (1:200), p53 (1:400), alpha-tubulin (1:200) and Hoechst 33342 (2 ug/mL). Cells were labeled for multiplexed imaging on two separate plates: a) Hoechst 33342, MitoTracker Red, phospho-histone H3, and alpha-tubulin, and b) Hoechst 33342, phospho-histone H2A.x, and c-Jun. A final rinse with HBSS (50 uL) was performed before analysis. The primary and secondary antibodies for the proteins were phospho-histone H3 (rabbit anti-phospho-histone H3 and FITC-donkey anti-rabbit IgG), phospho-histone H2A.x (mouse anti-phospho-histone H2A.x and FITC-donkey anti-mouse IgG), c-Jun (rabbit anti-phospho-c-Jun and Cy3-donkey anti-rabbit IgG), p53 (sheep anti-p53 and Cy5-donkey anti-sheep IgG), alpha-tubulin (mouse anti-alpha-tubulin and Cy5-donkey anti-mouse IgG). These antibodies are available as the CellCiphr HepG2 assay kit (Millipore).Digital images of each well were captured using a Cellomics ArrayScan VTI (Thermo Scientific Cellomics) (0.8 NA objective, 0.63x optical coupler, and XF-93 filter set) at 20x magnification. The images were acquired using the autofocus feature of the ArrayScan instrument, which entails the following steps. First, the camera focuses on channel 1 (Hoechst 33342), where nuclei are identified. Second, a Z offset of 1 um is used for capturing mitochondria (MitoTracker Red). […]

[2] = APR_HepG2_NuclearSize_24hr: Apredica 24-hour HepG2 Assay for Nuclear Size (AID 2282907); conditions: high-content imaging, actives raise or lower the signal
In short: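 HepG2 cells exposed 24 h to compounds at 0.39–200 uM (0.5% DMSO), fixed, Hoechst 33342 stained and imaged at 20x; nuclear diameter measured by automated image analysis, fitted bidirectionally against DMSO controls.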

[3] = APR_HepG2_CellLoss_24hr: Apredica 24-hour HepG2 Assay for Cell Loss (AID 2282908); conditions: high-content imaging;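 on AC50: fit in both directions so a hit may be cell loss or gain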
In short: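 HepG2 cells exposed 24 hr to 0.39–200 uM compound in duplicate at 0.5% v/v final DMSO. Cells fixed in 3.7% formaldehyde and Hoechst 33342-stained. Cell number came from nuclear imaging at 20x. Bidirectional fit versus DMSO.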

[4] = APR_HepG2_MicrotubuleCSK_24hr: Apredica 24-hour HepG2 Assay for Microtubule CSK Stabilty (AID 2282909); conditions: HepG2 microtubule cytoskeleton imaging, actives raise or lower the signal
Procedure: APR_HepG2_24hr is a cell-based, multiplexed-readout assay that uses HepG2, a human liver cell line, with measurements taken at 24 hours after chemical dosing in a 384-well plate.APR_HepG2_MicrotubuleCSK_24hr is one of 10 assay component(s) measured or calculated from the APR_HepG2_24hr assay. It is designed to make measurements of protein conformation, a form of conformation reporter, as detected with fluorescence intensity signals by HCS Fluorescent Imaging technology.Data from the assay component APR_HepG2_MicrotubuleCSK_24hr was analyzed into 1 assay endpoint. This assay endpoint, APR_HepG2_MicrotubuleCSK_24hr, was analyzed with bidirectional fitting relative to DMSO as the negative control and baseline of activity. Using a type of conformation reporter, measures of protein for gain or loss-of-signal activity can be used to understand the signaling at the cellular-level. Furthermore, this assay endpoint can be referred to as a primary readout, because this assay has produced multiple assay endpoints where this one serves a signaling function. To generalize the intended target to other relatable targets, this assay endpoint is annotated to the cell morphology intended target family, where the subfamily is cell conformation.
as §2

[5] = APR_HepG2_MitoticArrest_24hr: Apredica 24-hour HepG2 Assay for Mitotic Arrest (AID 2282910); conditions: high-content imaging, actives raise or lower the signal
In short: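 HepG2 human liver cells were exposed to compounds at 0.39–200 uM (10 concentrations, duplicate) in 0.5% v/v DMSO for 24 hr, then fixed and immunostained for phospho-histone H3 with Hoechst 33342. Mitotic arrest came from HCS fluorescent imaging, fitted bidirectionally against DMSO.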

[6] = APR_HepG2_MitoMembPot_24hr: Apredica 24-hour HepG2 Assay for Mitochondrial Membrane Potential (AID 2282911); conditions: imaging, actives raise or lower the signal
In short: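 HepG2, 24 hr dosing, 10 concentrations 0.39–200 uM, 0.5% DMSO final. Live-cell MitoTracker Red CMXRos 250 nM 30 min, then 3.7% formaldehyde fix. HCS fluorescence imaging, 20x; bidirectional fit vs DMSO baseline.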

[7] = APR_HepG2_MitoMass_24hr: Apredica 24-hour HepG2 Assay for Mitochondrial Mass (AID 2282912); conditions: high-content imaging, actives raise or lower the signal
In short: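 HepG2 cells exposed 24 hr to 0.39–200 uM compound, 0.5% v/v DMSO, in duplicate. Stained before fixation with 250 nM MitoTracker Red CMXRos for 30 min, then imaged at 20x with Hoechst nuclei. Fitted in both directions against DMSO.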

[8] = APR_HepG2_CellCycleArrest_72hr: Apredica 72-hour HepG2 Assay for Cell Cycle Arrest (AID 2282914); conditions: high-content imaging, actives raise or lower the signal
Procedure: as §1, with “APR_HepG2_72hr” for “APR_HepG2_24hr”, “72” for “24”, “plate.APR_HepG2_CellCycleArrest_72hr” for “plate.APR_HepG2_CellCycleArrest_24hr”, “APR_HepG2_CellCycleArrest_72hr” for “APR_HepG2_CellCycleArrest_24hr”, “APR_HepG2_CellCycleArrest_72hr,” for “APR_HepG2_CellCycleArrest_24hr,”
as §2

[9] = APR_HepG2_CellLoss_72hr: Apredica 72-hour HepG2 Assay for Cell Loss (AID 2282915); conditions: high-content imaging
In short: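 HepG2 cells were exposed for 72 hr to compounds at 0.39–200 uM (ten concentrations, duplicate) in 0.5% v/v final DMSO. Nuclei were stained with Hoechst 33342 after 3.7% formaldehyde fixation, imaged at 20x, and counted; fits bidirectional versus DMSO.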

[10] = APR_HepG2_p53Act_24hr: Apredica 24-hour HepG2 Assay for p53 Activation (AID 2282913); conditions: high-content imaging, actives raise or lower the signal
In short: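 Read-out: Cy5 immunofluorescence for p53 in fixed, permeabilized HepG2, imaged by HCS with Hoechst-defined nuclei. Dosing was 24 hr at 0.39–200 uM in 0.5% DMSO. Curves were fitted bidirectionally relative to DMSO.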

OCC(CO)(CBr)CBr
outcome [1]: inactive
outcome [2]: inactive
outcome [3]: inactive
outcome [4]: inactive
outcome [5]: inactive
outcome [6]: inactive
outcome [7]: inactive
outcome [8]: inactive
outcome [9]: inactive

CCCCCCCCCCCCOS(=O)(=O)O
outcome [1]: inactive
outcome [2]: inactive
outcome [3]: inactive
outcome [4]: inactive
outcome [5]: inactive
outcome [6]: inactive
outcome [7]: inactive
outcome [8]: inactive
outcome [9]: inactive

CC(=O)Nc1ccc(O)cc1
outcome [3]: inactive
outcome [5]: inactive
outcome [6]: inactive
outcome [7]: inactive
outcome [9]: inactive

Cc1[nH]nc2c1N=C(c1ccccc1Cl)c1cc([N+](=O)[O-])ccc1N2
AC50 [1]: 0.364 µM (active)
AC50 [2]: 0.512 µM (active)
AC50 [3]: 0.0391 µM (active)
outcome [4]: inactive
outcome [5]: inactive
AC50 [6]: 100 µM (active)
AC50 [7]: 1.09 µM (active)
AC50 [8]: 0.279 µM (active)
AC50 [9]: 1.49 µM (active)

O=C(c1ccccc1)c1ccccc1
outcome [3]: inactive
outcome [5]: inactive
outcome [6]: inactive
outcome [7]: inactive
outcome [10]: inactive
outcome [9]: inactive

CCCCc1oc2ccccc2c1C(=O)c1cc(I)c(OCCN(CC)CC)c(I)c1
AC50 [3]: 43.8 µM (active)
AC50 [5]: 15.7 µM (active)
outcome [6]: inactive
AC50 [7]: 20.7 µM (active)
AC50 [10]: 33.5 µM (active)
AC50 [9]: 17.2 µM (active)

CCCCC=O
outcome [1]: inactive
outcome [2]: inactive
outcome [3]: inactive
outcome [4]: inactive
outcome [5]: inactive
outcome [6]: inactive
outcome [7]: inactive
outcome [8]: inactive
outcome [9]: inactive

CCCCCCCCCCCCCCC
outcome [1]: inactive
outcome [2]: inactive
outcome [3]: inactive
outcome [4]: inactive
outcome [5]: inactive
outcome [6]: inactive
outcome [7]: inactive
outcome [8]: inactive
outcome [9]: inactive

CS(=O)(=O)c1ccc([C@@H](CC2CCCC2)C(=O)Nc2cnccn2)cc1Cl
outcome [3]: inactive
outcome [5]: inactive
outcome [6]: inactive
outcome [7]: inactive
outcome [10]: inactive
outcome [9]: inactive

N=C(N)c1ccc(OCCCCCOc2ccc(C(=N)N)cc2)cc1
outcome [1]: inactive
outcome [2]: inactive
AC50 [3]: 9.33 µM (active)
AC50 [4]: 32.6 µM (active)
AC50 [5]: 30 µM (active)
outcome [6]: inactive
AC50 [7]: 30 µM (active)
AC50 [8]: 4.81 µM (active)
AC50 [9]: 24.2 µM (active)

CN(C)CCOC(c1ccccc1)c1ccccc1
outcome [3]: inactive
outcome [5]: inactive
outcome [6]: inactive
outcome [7]: inactive
AC50 [9]: 90.8 µM (active)

CCCCC(CC)C(=O)O (stereo not given)
outcome [1]: inactive
outcome [2]: inactive
outcome [3]: inactive
outcome [4]: inactive
outcome [5]: inactive
outcome [6]: inactive
outcome [7]: inactive
outcome [8]: inactive
outcome [9]: inactive

O=C1NS(=O)(=O)c2ccccc21
outcome [1]: inactive
outcome [2]: inactive
outcome [3]: inactive
outcome [4]: inactive
outcome [5]: inactive
outcome [6]: inactive
outcome [7]: inactive
outcome [8]: inactive
outcome [9]: inactive

CN(Cc1cnc2nc(N)nc(N)c2n1)c1ccc(C(=O)N[C@@H](CCC(=O)O)C(=O)O)cc1
outcome [1]: inactive
outcome [2]: inactive
outcome [3]: inactive
outcome [4]: inactive
outcome [5]: inactive
outcome [6]: inactive
outcome [7]: inactive
outcome [8]: inactive
outcome [9]: inactive

O=C(CCCN1CCC(O)(c2ccc(Cl)cc2)CC1)c1ccc(F)cc1
AC50 [3]: 87.4 µM (active)
AC50 [5]: 34.5 µM (active)
outcome [6]: inactive
AC50 [7]: 46 µM (active)
AC50 [10]: 98.3 µM (active)
AC50 [9]: 34.7 µM (active)
